According to PubChem BioAssay AID588676 (Johns Hopkins Ion Channel Center, 2011):
About 3,900 (1.3%) of roughly 310,000 compounds were called active.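 The calls were made as follows: active = calcium-response B-score plate-corrected more than 3 library SD below zero, starting fluorescence within 5 deviations, no agonist response on first addition; inactive = the rest.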 This excerpt belongs to a sample that is enriched for actives.

Molecular target: Mas-related G-protein coupled receptor member X1 (Homo sapiens) (UniProt Q96LB2)
Sequence (Q96LB2 whole entry, looked up): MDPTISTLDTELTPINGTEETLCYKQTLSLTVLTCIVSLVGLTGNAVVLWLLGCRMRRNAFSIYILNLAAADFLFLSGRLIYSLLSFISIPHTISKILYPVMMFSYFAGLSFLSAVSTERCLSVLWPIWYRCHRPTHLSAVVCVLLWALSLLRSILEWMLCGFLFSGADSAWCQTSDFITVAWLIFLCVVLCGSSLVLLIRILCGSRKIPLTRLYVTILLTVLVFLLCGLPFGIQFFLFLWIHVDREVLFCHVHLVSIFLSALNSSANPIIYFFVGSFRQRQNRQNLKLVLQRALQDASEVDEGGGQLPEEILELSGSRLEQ
Assay: blockade of BAM8-22-evoked MrgX1 calcium response – HEK293 cells, Fluo-4 calcium flux, primary screen (AID 588676);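 as to B-score: peak minus trough fluorescence over baseline after final BAM8-22 challenge near maximal dose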
Conditions: Fluo-4, BAM8-22 antagonism, at 10 µM; stronger effect = lower value

SMILES	B-score
COC(=O)C1=C(c2cc3ccccc3o2)C[C@@H]2CC[C@H]1N2C(=O)NC1CCCCC1	inactive
COc1ccccc1C1=NCc2nnc(CSC)n2-c2ccc(Cl)cc21	inactive
COc1ccc(NC(=O)N2CCC3(CC2)OCCO3)c(OC)c1	inactive
COc1ccccc1N1CCN(C(CNC(=O)Oc2ccccc2)c2cccnc2)CC1 (stereo not given)	inactive
CCCCCn1c(=O)c(C(=O)NCc2ccccc2)c(O)c2ccccc21	-6.52 (active)
COc1ccc(S(=O)(=O)NCc2ccc(C(=O)N3CCC4(CC3)OCCO4)cc2)cc1	-6.08 (active)
CCCCn1c(=O)c(C(=O)Nc2ccccc2Cl)c(O)c2ccccc21	inactive
O=C(CN1CCCCC1)Nc1ccc(Br)cc1C(=O)c1ccccc1Cl	inactive
O=C(CCN1CCCCC1)NCC(=O)Nc1ccc(Br)cc1C(=O)c1ccccc1	-5.59 (active)
CCCCCCCCCCCCn1ccc(=N)cc1	-5.32 (active)
CCOC(=O)C1SC2(C(F)(F)C(F)F)CC1(O)c1c(c(OC)c3occc3c1OC)O2 (stereo not given)	inactive
CCOC(=O)C(O)(c1ccc(N=Cc2ccccc2O)c(C)c1)C(F)(F)F (stereo not given)	inactive
Cc1cccc(NC(=O)N2CC3CC(C2)c2cccc(=O)n2C3)c1 (stereo not given)	inactive
CCCCCn1c(=O)c(C(=O)NCc2ccccn2)c(O)c2ccccc21	inactive
CC(C)c1ccc(OCC(=O)N2CCN(C)CC2)c(Br)c1	inactive
CNCC(O)c1cc(F)c(OCc2ccccc2)c(OCc2ccccc2)c1F (stereo not given)	inactive
COc1ccc(-c2nc(CS(=O)CC(=O)N3CCC4(CC3)OCCO4)c(C)o2)cc1 (stereo not given)	inactive
Cc1ccc(-n2c(O)c(C=NCC3CCCO3)c(=O)[nH]c2=O)c(C)c1 (stereo not given)	inactive
CN1CCN(C(=S)SCC(=O)Nc2ccc(Cl)cc2C(=O)c2ccccc2)CC1	inactive
CCOC(=O)C1=C(C)OC(N)=C(C(=O)OC)C12C(=O)Nc1ccc(Br)cc12 (stereo not given)	inactive
